Our source for the composite z-score and z-score values is PubChem BioAssay.

Calls of active or inactive are those of the source. Unless noted, the rule behind the calls is not given here.

Assay [1] has as its system Wnt5a (protein binding on small-molecule microarray). Briefly: small molecules binding Wnt5a protein – biophysical, small-molecule microarray, 635/667 nm fluorescence, primary screen (AID 1142).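 Note: fluorescence read at 667 nm with signal to noise per printed feature.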 The note with it: 635 nm fluorescence, higher = more signal.
The nature of assay [2]: ATP-based viability of Huh7 replicon cells – cell-based, CellTiter-Glo luminescence, basal, 48 h, cytotoxicity control for HCV replication inhibitor project, primary screen (AID 1143).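 Note: Huh7 hepatoma cells carrying a hepatitis C replication reporter with no stimulus; test concentration not given here.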 The note with it: higher = more signal, called active from +8 up or from −8 down. (In general: In antiviral work, replicon cells carry a viral genome segment that copies itself.)
Assay [3] in a line: Pseudomonas biofilm growth suppression – PAO1 strain, BacTiter-Glo luminescence, LB-PBS, primary screen (AID 1144). As to conditions: P. aeruginosa PAO1 biofilm, 12 h, higher = more signal.
The nature of assay [4]: basal CRE-LacZ reporter activity in PC12 – cell-based, unstimulated, primary screen (AID 1145). As to conditions: no forskolin, luminescence, 4.5 h, higher = more signal, called active from +8 up or from −8 down.
Assay [5] is described as follows: forskolin-driven CRE-LacZ activity in PC12 – cell-based, CRE-LacZ reporter, forskolin-stimulated, primary screen (AID 1146).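 Note: PC12 cells with 6xCRE LacZ reporter stimulated by forskolin 10 µM; beta-galactosidase reporter signal reflecting CREB driven transcription.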 As to conditions: luminescence, 4.5 h, higher = more signal, called active from +8 up or from −8 down.
Assay [6] has as its target Streptavidin (Streptomyces avidinii) (UniProt P22629). The assay can be described thus: compounds binding control protein streptavidin – biophysical, small-molecule microarray, 635/667 nm fluorescence, artefact control for SMM compound annotation, primary screen (AID 1147).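 Note: signal reflects streptavidin binding to arrayed compounds as a control protein.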 As to conditions: higher = more signal.
A short description of assay [7]: probe aInhba binding on compound microarray – biochemical, small-molecule microarray, 635/667 nm fluorescence, primary screen (AID 1148).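 Note: score merges 667nm spot fluorescence with signal-to-noise for antibody binding to printed compounds.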 As to conditions: higher = more signal.
Assay [8] deals with Torsin-1A (Homo sapiens) (UniProt O14656). Briefly: TOR1A wild-type binding on microarray – cell lysate, small-molecule microarray, lysate, 635/667 nm, primary screen (AID 1149). The note with it: COS7 hTOR1A-WT lysate, 635 nm fluorescence, higher = more signal.
Assay [9] has the same target. The assay can be described thus: torsin A mutant lysate binding on microarrays – cell lysate, small-molecule microarray, COS7 lysate, 635/667 nm fluorescence, primary screen (AID 1150).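 Note: score pools 667 nm emission and signal to noise measuring lysate protein binding.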 As to conditions: COS7 hTOR1A mutant lysate, 635 nm fluorescence, higher = more signal.
Assay [10] concerns Sonic hedgehog protein (Shh). Briefly: Sonic hedgehog microarray binding compounds – biochemical, small-molecule microarray, 635/667 nm fluorescence, primary screen (AID 1151).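 Note: Shh protein binding to compounds spotted on small-molecule microarray slides; score combines spot fluorescence intensity with signal-to-noise across triplicate slides.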 As to conditions: 635 nm fluorescence, higher = more signal.
Assay [11] is described as follows: optical density shifts of acrAB sulA E. coli – strain DRC41, OD650, 48 h, E. coli filamentation inducer project, primary screen (AID 1152).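 Note: E. coli MC1000 strain DRC41 lacking acrAB efflux pump and sulA.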 The note with it: higher = more signal, called active from +8 up or from −8 down.
A short description of assay [12]: probe aLefty1 binding on compound microarray – biochemical, small-molecule microarray, 635/667 nm fluorescence, primary screen (AID 1153).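 Note: score merges spot fluorescence with signal-to-noise ratio from the scanned slide images.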 The note with it: higher = more signal.
The nature of assay [13]: plasmodial surface anion channel blockers, osmotic lysis – cell-based, P. falciparum Indochina, OD700, 1 h, primary screen (AID 1154). The note with it: P. falciparum Indochina infected RBC osmotic lysis, higher = more signal, called active from +8 up or from −8 down.
A short description of assay [14]: plasmodial surface anion channel blockers, osmotic lysis – cell-based, P. falciparum Indochina, OD700, 2 h, primary screen (AID 1155).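 Note: lysis reports solute entry through the parasite surface anion channel PSAC.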 As to conditions: P. falciparum Indochina infected erythrocytes, higher = more signal, called active from +8 up or from −8 down.
The nature of assay [15]: changes in parasitized red cell lysis, either direction – P. falciparum Indochina, OD700, 3 h, PSAC antagonist project, primary screen (AID 1156). The note with it: P. falciparum-infected erythrocytes, osmotic lysis, higher = more signal, called active from +8 up or from −8 down.
A short description of assay [16]: plasmodial surface anion channel blockers, osmotic lysis – cell-based, P. falciparum Indochina, OD700, 18 h, primary screen (AID 1157). As to conditions: P. falciparum Indochina infected erythrocytes, osmotic lysis OD700, 18 h; higher = more signal, called active from +8 up or from −8 down.
The nature of assay [17]: S6 kinase pathway phospho-S6 level changes – cell-based, A549, cytoblot, luminescence, serum-stimulated, primary screen (AID 1158).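 Note: serum-stimulated A549 lung adenocarcinoma cells; signal is phosphorylated S6 detected by cytoblot immunostaining with HRP secondary.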 The note with it: 5 h, higher = more signal.
Assay [18] addresses NADPH oxidase 2 (Homo sapiens) (UniProt P04839). The assay can be described thus: compounds shifting NOX2 Amplex Red fluorescence – cell-based, HEK293-NOX2, PMA-stimulated, NOX inhibitor project, primary screen (AID 1159). Note: test concentration not given here. As to conditions: 45 min, higher = more signal, called active from +8 up or from −8 down.
The target of assay [19] is NADPH oxidase 4 (Homo sapiens) (UniProt Q9NPH5). The assay can be described thus: compounds shifting NOX4 Amplex Red fluorescence – cell-based, HEK293-NOX4, tetracycline-induced, NOX inhibitor project, primary screen (AID 1160). The note with it: HEK293-NOX4, Amplex Red H2O2 fluorescence, 45 min; higher = more signal, called active from +8 up or from −8 down.
Assay [20] concerns the target NADPH oxidase 5 (Homo sapiens) (UniProt Q96PH1). The assay can be described thus: compounds shifting NOX5 Amplex Red fluorescence – cell-based, HEK293-NOX5, NOX inhibitor project, primary screen (AID 1161). As to conditions: HEK293-NOX5, ionomycin, 45 min, higher = more signal.

Sequence of NADPH oxidase 4 (Homo sapiens) (Q9NPH5 whole entry, looked up): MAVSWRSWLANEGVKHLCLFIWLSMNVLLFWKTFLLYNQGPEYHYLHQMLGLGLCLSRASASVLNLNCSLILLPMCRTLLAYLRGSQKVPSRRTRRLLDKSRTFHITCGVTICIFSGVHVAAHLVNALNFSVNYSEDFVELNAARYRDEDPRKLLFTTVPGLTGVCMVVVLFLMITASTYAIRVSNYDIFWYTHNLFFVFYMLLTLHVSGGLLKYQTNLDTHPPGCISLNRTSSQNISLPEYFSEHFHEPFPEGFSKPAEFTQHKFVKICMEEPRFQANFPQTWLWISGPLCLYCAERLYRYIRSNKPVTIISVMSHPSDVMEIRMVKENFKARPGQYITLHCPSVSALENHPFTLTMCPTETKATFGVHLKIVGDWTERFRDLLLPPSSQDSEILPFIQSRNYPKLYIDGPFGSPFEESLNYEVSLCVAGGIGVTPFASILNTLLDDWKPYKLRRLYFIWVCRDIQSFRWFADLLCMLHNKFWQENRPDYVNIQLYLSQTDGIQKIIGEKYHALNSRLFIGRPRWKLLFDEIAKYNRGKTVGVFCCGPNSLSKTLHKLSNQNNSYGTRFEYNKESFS
Sequence of Torsin-1A (Homo sapiens) (O14656 whole entry, looked up): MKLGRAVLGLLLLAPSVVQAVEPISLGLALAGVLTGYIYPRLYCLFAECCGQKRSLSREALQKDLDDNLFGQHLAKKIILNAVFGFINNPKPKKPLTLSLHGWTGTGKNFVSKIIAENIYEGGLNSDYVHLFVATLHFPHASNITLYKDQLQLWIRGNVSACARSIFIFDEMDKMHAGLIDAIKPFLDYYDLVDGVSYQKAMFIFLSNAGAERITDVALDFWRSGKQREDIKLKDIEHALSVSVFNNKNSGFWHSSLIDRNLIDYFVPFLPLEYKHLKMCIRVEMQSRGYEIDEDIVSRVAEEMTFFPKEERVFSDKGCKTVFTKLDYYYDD
Sequence of NADPH oxidase 2 (Homo sapiens) (P04839 whole entry, looked up): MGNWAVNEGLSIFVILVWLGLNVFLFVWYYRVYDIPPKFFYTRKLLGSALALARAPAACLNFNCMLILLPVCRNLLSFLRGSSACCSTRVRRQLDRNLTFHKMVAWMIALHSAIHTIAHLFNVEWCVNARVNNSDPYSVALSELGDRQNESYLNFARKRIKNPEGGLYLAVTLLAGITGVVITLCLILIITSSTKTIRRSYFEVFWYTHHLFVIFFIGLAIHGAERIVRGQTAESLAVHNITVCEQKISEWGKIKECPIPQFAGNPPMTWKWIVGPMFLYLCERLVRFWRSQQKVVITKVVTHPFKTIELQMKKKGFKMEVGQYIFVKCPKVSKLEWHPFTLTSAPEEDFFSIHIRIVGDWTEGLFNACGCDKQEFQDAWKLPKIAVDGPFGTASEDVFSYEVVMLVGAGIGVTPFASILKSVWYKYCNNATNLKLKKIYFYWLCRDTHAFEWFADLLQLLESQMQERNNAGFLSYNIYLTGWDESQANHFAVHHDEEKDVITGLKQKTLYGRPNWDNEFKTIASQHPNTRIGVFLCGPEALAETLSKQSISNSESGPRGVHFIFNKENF
Sequence of Streptavidin (Streptomyces avidinii) (P22629 whole entry, looked up): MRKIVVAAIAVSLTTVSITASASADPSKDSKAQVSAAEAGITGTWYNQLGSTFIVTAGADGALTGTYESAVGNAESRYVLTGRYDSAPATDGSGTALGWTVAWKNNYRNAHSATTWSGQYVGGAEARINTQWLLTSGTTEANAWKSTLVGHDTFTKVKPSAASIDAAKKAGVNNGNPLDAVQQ
Sequence of NADPH oxidase 5 (Homo sapiens) (Q96PH1 whole entry, looked up): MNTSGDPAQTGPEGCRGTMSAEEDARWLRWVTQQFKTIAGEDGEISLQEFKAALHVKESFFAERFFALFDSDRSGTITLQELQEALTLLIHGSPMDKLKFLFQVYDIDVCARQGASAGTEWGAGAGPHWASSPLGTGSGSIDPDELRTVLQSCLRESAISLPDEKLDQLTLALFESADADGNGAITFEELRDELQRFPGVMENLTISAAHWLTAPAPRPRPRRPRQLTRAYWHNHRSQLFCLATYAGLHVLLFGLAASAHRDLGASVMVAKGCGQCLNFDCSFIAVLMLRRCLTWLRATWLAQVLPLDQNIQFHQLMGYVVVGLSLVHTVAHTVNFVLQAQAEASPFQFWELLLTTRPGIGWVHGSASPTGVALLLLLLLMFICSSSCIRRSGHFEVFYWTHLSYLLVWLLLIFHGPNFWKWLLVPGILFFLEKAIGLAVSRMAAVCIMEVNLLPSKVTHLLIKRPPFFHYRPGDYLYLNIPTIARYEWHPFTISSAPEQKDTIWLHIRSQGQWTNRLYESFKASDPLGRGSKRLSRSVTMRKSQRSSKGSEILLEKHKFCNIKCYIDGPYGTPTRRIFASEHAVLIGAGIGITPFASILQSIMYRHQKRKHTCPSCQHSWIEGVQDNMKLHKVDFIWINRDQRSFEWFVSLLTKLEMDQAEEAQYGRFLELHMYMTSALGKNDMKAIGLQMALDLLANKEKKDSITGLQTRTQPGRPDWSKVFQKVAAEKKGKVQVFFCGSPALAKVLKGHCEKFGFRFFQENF

As for `CC(C)(C)OC(=O)CC[C@]1(C(=O)N2CCOCC2)N=C(c2ccc(OCCCO)cc2)O[C@H]1c1ccccc1N=[N+]=[N-]`, the composite z-score was 0.846 in assay [1]; 1.42 in assay [6]; 0.236 in assay [7]; 0.64 with Torsin-1A (Homo sapiens) [8]; 1.7 with Torsin-1A (Homo sapiens) [9]; -0.371 in assay [10]. Besides, the composite z-score in assay [12] was 0.171. Besides, the z-score in assay [2] was -0.884 (inactive); in [3] it was 1.17 (inactive); in assay [4], 1.31 (inactive); in [5] it was -1.4 (inactive); in assay [11] it was 1.52 (inactive); in [13], 33 (active). For the same molecule, the z-score in [14] was 31.2 (active); in assay [15], 1.75 (inactive); in assay [16], 2.8 (inactive); in assay [17], -0.435; in assay [18], -1.71 (inactive); in assay [19] it was -0.279 (inactive). In addition, the z-score in assay [20] was -1.94.

As to `C=CCOC(=O)[C@@H]1[C@H]2C(=O)O[C@H](c3ccccc3)[C@H](c3ccccc3)N2[C@H](c2ccc(OCCOC(=O)[C@H]3C[C@H]4C(=O)N5CCC[C@H]5C(=O)N4[C@H]3c3ccc(O)cc3)cc2)[C@@]12C(=O)Nc1ccc(I)cc12`, the composite z-score in assay [1] was 0.259; in assay [6], -0.033; in assay [7] it was -0.0775; with Torsin-1A (Homo sapiens) [8], 0.919; with Torsin-1A (Homo sapiens) [9], 0.98; in [10], 2.15. In assay [12], this molecule came in with a composite z-score of 0.19. The z-score in assay [2] is -2.3 (inactive); in [3], -0.212 (inactive); in [4] it was 0.277 (inactive); in assay [5], -0.466 (inactive); in [11], 0.371 (inactive); in [13], 1.37 (inactive). Further, the z-score in assay [14] was -0.552 (inactive); in assay [15], 0.777 (inactive); in [16] it was -1.37 (inactive); in [17], 0.718; in assay [18], 0.986 (inactive); in [19] it was 1.1 (inactive). For the same molecule, in [20], the z-score was 1.36.

`COC(=O)[C@@]1(Cc2ccc(F)cc2)[C@H]2c3cc(C(=O)N4CCCC4)n(Cc4ccc(S(C)(=O)=O)cc4)c3C[C@H]2CN1C(=O)c1ccccc1`: the composite z-score in [1] was 0.196; in assay [6] it was 1.19; in assay [7], 0.864; with Torsin-1A (Homo sapiens) [8], 0.181; in the assay with Torsin-1A (Homo sapiens) [9], 0.861; in assay [10], -0.716. Also, the composite z-score in assay [12] amounted to 1.24. The z-score in assay [2] was -1.71 (inactive); in assay [3] it was 0.53 (inactive); in assay [4] it was 0.39 (inactive); in [5], 0.363 (inactive); in assay [11] it was -1.75 (inactive); in assay [13] it was 2.29 (inactive). The z-score in assay [14] was 0.675 (inactive); in assay [15] it was 0.775 (inactive); in [16], 0.643 (inactive); in [17], -0.339; in assay [18], 0.949 (inactive); in assay [19] it was -0.138 (inactive). In addition, in [20], the z-score is -0.744.

Consider `O=C1O[C@H](c2ccccc2)[C@H](c2ccccc2)N2[C@H]1[C@@H](C(=O)N1CCCCCCC1)[C@]1(C(=O)Nc3ccc(C#CC4=CCCCC4)cc31)[C@H]2c1ccc(OCCO)cc1`, for which the composite z-score is 1.79 in assay [1]; 3.17 in [6]; 2.23 in assay [7]; 1.5 with Torsin-1A (Homo sapiens) [8]; 1.88 with Torsin-1A (Homo sapiens) [9]; 1.59 in assay [10]. In [12], this molecule displayed a composite z-score of 2.88. Besides, the z-score in assay [2] was -5.63 (inactive); in assay [3] it was -0.761 (inactive); in assay [4] it was 0.182 (inactive); in assay [5] it was -0.617 (inactive); in assay [11], 2.72 (inactive); in [13] it was 10.2 (active). Further, the z-score in assay [14] is 0.658 (inactive); in [15] it was 1.08 (inactive); in [16], -1.25 (inactive); in [17] it was 2.85; in assay [18] it was -0.708 (inactive); in assay [19], 0.14 (inactive). In assay [20], the z-score was -2.05.
